Screening results (PubChem)
C8 TRAIL sens: caspase-8 TRAIL sensitization; NB7+C8 cells + TRAIL, ATPlite viability luminescence; inhibition (viability loss, TRAIL sensitization), % at 10 µM; actives 1% (n = 360,000);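 active = compounds causing at least 50% loss of cell viability in the single-dose screen, relative to plate controls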
HSP90 inh: inhibitors of HSP90 luciferase refolding in rabbit reticulocyte lysate; AID 1789; actives 0.91% (n = 290,000); luciferase refolding luminescence, 3 h; inhibition, % at 5.6 µM;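 active = inhibition above the screen-wide mean plus 3 SD, computed separately per campaign, cut at about 16% in these data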;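 also: 0% = DMSO wells and 100% = 60 µM geldanamycin wells; inhibitors lower the luminescence because luciferase stays unfolded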
aSyn UTR inh: MLPCN primary screen, SNCA 5' untranslated region; inhibition, % (tested at 7.5 µM); alpha-synuclein 5'UTR reporter, inhibitor activity; actives 0.82% (n = 300,000); in the data active = inhibition above about 60%;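 also: H4 neuroglioblastoma cells stably carrying SNCA 5'UTR luciferase fusion; 0% = DMSO wells and 100% = positive control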
HIF-2a block: inhibitors of HIF-2a | 786-0 RCC cells HIF-2a reporter, luciferase luminescence, overnight | inhibition, % at 18.8 µM | actives 0.72% (n = 360,000);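 active = inhibition of the luminescence signal of 40% or more relative to plate controls, in a single-dose primary screen at 18.75 µM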
TROY signal inh: blocks TROY-dependent signaling in reporter cells. inhibition, % at 10 µM. actives 0.98% (n = 360,000). Q293 LMP1-TROYcd NF-kB luciferase reporter, 4 h;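 active = compounds whose plate-normalised and pattern-corrected inhibition of the luciferase reporter signal at the single screening dose is 50% or more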
TWEAK-Fn14 inh: TWEAK-Fn14 signaling inhibition | actives 2% (n = 360,000) | TWEAK-stimulated Fn14 reporter cells, luciferase luminescence, 8 h | inhibition, % at 10 µM; in the data active = inhibition above about 50%
The depositor's hits bear a star; i = inactive; ? = inconclusive; . = not tested or not shown. Compounds with a hit are over-represented: about 3.9% of the library has one in this group of screens.

SMILES | C8 TRAIL sens | HSP90 inh | aSyn UTR inh | HIF-2a block | TROY signal inh | TWEAK-Fn14 inh
COc1ccc(/C=C/C(=O)Nc2cc(C)nn2-c2nc3ccccc3[nH]2)cc1 | 71* | 1 | -85 | -224 | -58 | 14
CC(C)(C)N(Cc1ccccc1)C(=O)COC(=O)C1=NN(c2ccccc2)C(=O)CC1 | -15 | . | . | 3 | 12 | 11
O=C1NC[C@H](CCCCN2C[C@H](Cc3ccccc3)N(CCC3CCCCC3)C(=O)C2=O)N(CCc2ccccc2)C1=O | -2 | . | . | -23 | 5 | -8
O=C(Nc1nc2ccc(F)cc2s1)C1=COCCO1 | 40 | . | 57 | 18 | 36 | 85*
CCCc1nc2ccccc2c(C(=O)OCC(=O)Nc2ccc(S(=O)(=O)N3CCOCC3)cc2)c1CC | 13 | 5 | 3 | 2 | 78* | 37
CSc1nnnn1-c1ccc(Cl)cc1 | -18 | 1 | 31 | 23 | -2 | -2
CC1CNC(=S)N(c2ccc(F)cc2)C1=O (stereo not drawn) | -4 | . | . | 5 | -9 | 7
CC(=O)N(C1=C(Cl)C(=O)c2ccccc2C1=O)C1CCCCC1 | 8 | 9 | ? | 82* | 21 | 15
Nc1cccnc1S(=O)(=O)c1cccc(C(F)(F)F)c1 | -19 | . | -1 | 22 | 20 | -17
CCSc1nc(-c2ccc(OC)cc2)cc(-c2ccccc2)c1C#N | 0 | 3 | 22 | 1 | -54 | -12
Cc1ccc(NC(=O)C2CCN(c3ncnc4sc(C)c(C)c34)CC2)cc1S(=O)(=O)N(C)C | 23 | . | 19 | 16 | 51* | 55*
COc1ccc(CC(=O)Nc2nc(-c3cc(OC)ccc3OC)cs2)cc1 | -6 | -2 | 35 | -6 | 20 | 65*
Cc1cc(C)cc(C(=O)Nc2nc3ccccc3[nH]2)c1 | 50* | -2 | -139 | -255 | -33 | -13
COc1ccc2c(C)nc(Nc3nc(-c4ccccc4)cc(=O)[nH]3)nc2c1 | 41 | 2 | i | -52 | 58* | 63*
Cc1cnc(-c2nc3ccccc3n2C(C(=O)Nc2c(C)cccc2C)C2CC2)cn1 (stereo not drawn) | 1 | . | . | 6 | . | .
COc1ccc(S(=O)(=O)N2CCCCC2c2cc(C(=O)Nc3ccc(F)c(Cl)c3)no2)cc1 (stereo not drawn) | 27 | . | . | -22 | 8 | 15
CCN(C)C1CN(Cc2cn(Cc3ccc(Cl)cc3)nn2)S(=O)(=O)C1 (stereo not drawn) | -5 | . | . | 8 | 8 | 7
CC(C)NC(=O)C1(C)CSCC(=O)N1CCCn1ccnc1 (stereo not drawn) | -1 | . | . | 5 | . | .
COCc1c(C(=O)NCCc2ccc(OC(F)F)cc2)oc2ccccc12 | 4 | . | . | -7 | -1 | -10
CC1(C(=O)NCc2ccc(Cl)cc2)CCN1C(=O)c1cccc(F)c1 (stereo not drawn) | -3 | . | . | 5 | 2 | -4
Fc1ccc2[nH]c3c(N4CCc5ccccc5C4)ncnc3c2c1 | 17 | 3 | 22 | 12 | 18 | 58*
COc1cc(NC(=O)Nc2nnc([C@H]3C[C@H](O)[C@@H](CO)O3)s2)cc(OC)c1 | 1 | . | . | 7 | -30 | -13
COc1ccc(CNc2nc3nc(C)cc(C)n3n2)cc1OC | -7 | 1 | -9 | -2 | -6 | 10
CCOc1ccc(-c2cc(C(=O)NCCOC)[nH]n2)c(C)c1 | 5 | . | . | -66 | 1 | 5
CCCCn1nnnc1C(c1cc2ccccc2o1)N(CCC#N)Cc1ccccc1 (stereo not drawn) | -3 | . | . | -9 | 3 | 15
SMILES | C8 TRAIL sens | HSP90 inh | aSyn UTR inh | HIF-2a block | TROY signal inh | TWEAK-Fn14 inh
COc1ccc2nc(-c3ccc(F)cc3)sc2c1 | 65* | . | -2 | -61 | 39 | 75*
CCOc1ccc(-c2cn3ccccc3n2)cc1[N+](=O)[O-] | 52* | 3 | -160 | -267 | -56 | -31
COc1ccc(-c2nc3c(Cl)cc(C(F)(F)F)cn3c2Cc2cccc(F)c2)cc1OC | 21 | . | . | -32 | 3 | 2
C/C(=N\NC(=O)c1nn(C)c(C)c1Br)c1cccc(NC(=O)c2ccc(F)cc2)c1 | 53* | 14 | -18 | -233 | -50 | -32
COc1cc2sc3ccc(-c4ccc(CN5CCOCC5)cc4)cc3c(=O)c2cc1OC | 53* | . | . | -184 | -19 | 2
CNS(=O)(=O)c1cccc(C(=O)OCC(=O)Nc2ccc(-c3nc4ccc(C)cc4s3)cc2)c1 | 75* | 4 | 16 | -183 | -24 | 27
CCOC(=O)N1CCN(C(=O)c2ccc3nc(N4CCC(C)CC4)sc3c2)CC1 | -4 | 14 | -124 | -61 | -40 | -15
O=C(N/N=C/c1cc([N+](=O)[O-])ccc1O)c1ccc(COc2ccc3c(c2)CCC3)o1 | 52* | 0 | 87* | -24 | -25 | -11
CC1=C(C(=O)Nc2ccccc2)C(c2ccc(C)cc2)N=C(Nc2nc3ccccc3o2)N1 (stereo not drawn) | 50* | 2 | 38 | 2 | 8 | -58
Cc1cc([N+](=O)[O-])ccc1NC(=O)CSc1nnc(C)n1C | -9 | -3 | -2 | 3 | -22 | 58*
Cc1ccc(-c2cc(C(=O)N3CCN(c4ccccc4O)CC3)c3ccccc3n2)o1 | 65* | -5 | -81 | -134 | -35 | 0
Cc1ccc2nc(-c3ccc(NC(=O)COC(=O)c4cncc(Br)c4)cc3)sc2c1 | 70* | 0 | -11 | -140 | 26 | 47
COc1ccc(NC(=O)COc2ccccc2C(=O)NCC(c2ccccc2)N(C)C)cc1Cl (stereo not drawn) | -22 | -2 | -17 | 4 | 14 | 31
C=CCN1C(=O)C(=Cc2ccc3c(c2)CCC3)SC1=S | 92* | . | . | -82 | -31 | -24
COc1cccc(-c2onc3ccc(C(=O)/C=C/N(C)C)cc23)c1 | -10 | 2 | -20 | -23 | -70 | -1
O=C(C(=O)N1CCN(C/C=C/c2ccccc2)CC1)c1ccccc1 | -4 | . | . | -7 | . | .
O=C(c1ccccc1)c1ccc(CN2C(=O)c3ccccc3C2=O)o1 | -19 | -2 | 13 | -5 | -19 | -8
COc1cccc(-c2cc3nc(-c4ccccc4)cc(N4CCN(C(=O)c5ccoc5)CC4)n3n2)c1 | 79* | . | . | -12 | 29 | 22
Fc1ccc(C2=Nc3cccc4cccc(c34)N2)cc1 | -2 | 0 | 2 | 21 | 4 | 3
CC1(C(=O)O)CCCN1C(=O)c1cc2ccccc2s1 (stereo not drawn) | -17 | . | . | 4 | 6 | 14
O=C(NC(=S)NNC(=O)c1ccccc1O)c1cccs1 | 16 | -1 | -38 | -29 | -18 | 16
CCCCC(CC)CN1C(=O)/C(=C/c2ccncc2)SC1=S (stereo not drawn) | 86* | -1 | 42 | 24 | -6 | 15
CCN(CC)C(=O)c1cccc(-c2csc(C(C)(O)c3cccc(OC)c3)n2)c1 (stereo not drawn) | 0 | . | . | 10 | 40 | 65*
CCNC(=O)C1CCCN(Cc2cc(-c3ccccc3)on2)CC1 (stereo not drawn) | -13 | . | . | -24 | 25 | -35
CCOc1ccc(CC(=O)Nc2ccc(NC(=O)c3ccco3)cc2)cc1OCC | -16 | -2 | 66* | -9 | -4 | -11
Cc1cc(Br)cn2c(Cc3cccc(F)c3)c(-c3ccc(Cl)cc3)nc12 | 5 | . | . | -5 | 36 | 44
